Source: ChEMBL document CHEMBL3988442, “University of Dundee, Small-Polar-MMV Screening Library” (2021)
Hit rate of the full screen: of about 69,000 compounds, about 420 (0.61%) showed an effect of 50% or more. The sample holds strong results, similar compounds and a random draw of the others, so the mix is not that of the screen.

The compounds below were run against T1, Histidine--tRNA ligase (Leishmania infantum) (UniProt A4I591) (assay: Leishmania infantum Histidine tRNA synthetase (LdHisRS)). Conditions: 30 µM.
T1 sequence (whole entry): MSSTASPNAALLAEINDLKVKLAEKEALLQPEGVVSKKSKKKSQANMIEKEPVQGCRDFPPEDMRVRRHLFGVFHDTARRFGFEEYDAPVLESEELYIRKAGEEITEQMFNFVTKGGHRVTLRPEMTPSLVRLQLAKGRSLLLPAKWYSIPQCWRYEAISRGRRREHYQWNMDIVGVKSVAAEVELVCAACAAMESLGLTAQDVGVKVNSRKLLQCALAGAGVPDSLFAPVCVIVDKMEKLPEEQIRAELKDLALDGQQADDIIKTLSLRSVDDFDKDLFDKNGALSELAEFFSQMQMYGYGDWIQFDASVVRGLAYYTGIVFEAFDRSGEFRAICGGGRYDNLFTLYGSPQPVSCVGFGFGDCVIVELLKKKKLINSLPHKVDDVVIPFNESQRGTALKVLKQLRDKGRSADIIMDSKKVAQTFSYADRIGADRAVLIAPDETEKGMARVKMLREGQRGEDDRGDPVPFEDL
Assay type: functional
Parameters: scale not given: in the data most compounds retested in dose-response had high values

Compared with `O=C(c1ccco1)N1CC[C@@H]2O[C@@H](COCC3CCOCC3)CC[C@@H]21`, `O=C(c1ccnnc1)N1C[C@@H](OCC2CCOCC2)[C@H]2OCCC[C@H]21` is higher in Percent Effect: -0.84% for the first, 11.8% for the second.

Going from `COC[C@@]12CCO[C@@H]1CCN(C(=O)CCc1ccccc1Cl)C2` to `Cc1noc([C@@]23CCO[C@@H]2CCN(C(=O)CCC(C)C)C3)n1`, the Percent Effect falls from 12.9% to 5.56%.

First: CCc1ncc2c(n1)CN(Cc1nnc(Cc3ccccc3)o1)CC2
Second: Cc1ncc2c(n1)CN(Cc1nnc(Cc3ccccc3)o1)CC2
The Percent Effect of the first is lower: 31.2% for the first, 55.4% for the second.

Compared with `CC(C)c1ncc2c(n1)CN(Cc1nnc(Cc3ccccc3)o1)CC2`, `Cc1nnc(N2CCc3cnc(C(C)C)nc3C2)c(C#N)c1C` is higher in Percent Effect: 33% for the first, 46.7% for the second.

First: CC(C)N1C[C@@H]2OCC(=O)N(Cc3ccccc3)[C@@H]2C1
Second: CN(C)CCN1C[C@@H]2CN(c3ccccc3)C[C@@H]2C1=O
The Percent Effect of the first is higher: 8.11% for the first, 6.36% for the second.

Going from `CCc1ncc2c(n1)CN(c1nnc(C)c(C)c1C#N)CC2` to `Cc1nnc(N2CCc3cncnc3C2)c(C#N)c1C`, the Percent Effect rises from 12% to 65.3%.

Compared with `COC(=O)c1ccc(OC)c(CN2CCN(CC(C)C)C(=O)C2C)c1` (stereo unspecified), `COc1cccc(CN2CCN(CC(C)C)C(=O)C2C)c1O` (stereo unspecified) is higher in Percent Effect: 10.8% for the first, 98.9% for the second.

Going from `COc1cc(F)c(CN2CCN(CC(C)C)C(=O)C2C)cc1OC` (stereo unspecified) to `COc1cc(CC(=O)Nc2cccc(C(=O)N(C)C)n2)ccc1C`, the Percent Effect rises from 10.8% to 54%.

Going from `CC(=O)N1CCN(c2ccccc2CNc2cncc(C)c2)CC1` to `COc1ccc(NCc2ccccc2N2CCN(C(C)=O)CC2)cn1`, the Percent Effect rises from 11% to 24.7%.

Compared with `CC(=O)N1CCN(c2ccccc2CNc2ccc3[nH]ncc3c2)CC1`, `NC(=O)c1ccccc1-n1cc(-c2cccc(C(=O)O)c2)cn1` is lower in Percent Effect: 57.5% for the first, 52.6% for the second.

First: Cn1ccnc1CN1CCN(Cc2ccccc2)[C@@H]2CS(=O)(=O)C[C@@H]21
Second: Cn1cccc(NC(=O)N2CCC(Cc3ccccc3)C2)c1=O (stereo unspecified)
The Percent Effect of the first is lower: 5.59% for the first, 106% for the second.

Compared with `CNc1[nH]nc(N)c1NC(=O)c1ccccc1`, `CNc1[nH]nc(N)c1C(=O)Nc1ccccc1` is lower in Percent Effect: 87.5% for the first, -15% for the second.

First: CNc1[nH]nc(N)c1C(=O)Nc1ccc(OC)cc1
Second: CN(C)C(=O)c1cccc(NC(=O)Cc2cc(F)ccc2F)n1
The Percent Effect of the first is higher: 27.5% for the first, 19.7% for the second.

Compared with `Cc1[nH]ccc1C(=O)N1C[C@H]2CC[C@@H]1CN(S(=O)(=O)N(C)C)C2`, `Cc1nc[nH]c1CN1C[C@@H]2CC[C@H](C1)N(C(=O)CCc1cnn(C)c1)C2` is higher in Percent Effect: 16.1% for the first, 16.4% for the second.

First: Cn1cc(CNc2cnn(CCO)c2)c(-c2ccncc2)n1
Second: COCCn1cc(NCc2cn(C)nc2-c2ccncc2)cn1
The Percent Effect of the first is lower: 21.9% for the first, 51.8% for the second.

Compared with `Cn1cc(CNc2cnn(CC3CCCO3)c2)c(-c2ccncc2)n1` (stereo unspecified), `Cc1nn(C)cc1C(=O)N1CCC(CSc2ccccc2)C1` (stereo unspecified) is lower in Percent Effect: 30.7% for the first, 11% for the second.

Going from `Cc1ncsc1CN1C[C@@H]2CN(S(C)(=O)=O)CCO[C@@H]2C1` to `Cc1oncc1C(=O)N1CC[C@H]2[C@H](CO[C@@H]2CNS(C)(=O)=O)C1`, the Percent Effect rises from 20% to 28.6%.

Compared with `Cc1ccc(CN2CC[C@H]3C[C@@H](c4nc(C5CC5)cs4)O[C@@H]3C2)o1`, `Cc1csc(CN2C[C@@H]3COC[C@]3(C(=O)NCc3ccco3)C2)n1` is lower in Percent Effect: 19.8% for the first, 7% for the second.

Compared with `CC(C)(C)C(=O)N1CCC(COCc2ccccc2)C1` (stereo unspecified), `Cc1cnc(C(=O)N2CCC(COCc3ccccc3)C2)cn1` (stereo unspecified) is lower in Percent Effect: 8% for the first, 2.67% for the second.

Going from `CC(C)[C@H](NC(=O)N1CCC(Cc2ccccc2)CC1)C(=O)O` to `Cn1cccc(NC(=O)N2CCC(COCc3ccccc3)C2)c1=O` (stereo unspecified), the Percent Effect rises from -2.5% to 108%.

Going from `Cn1ccnc1CC1CCCN(C(=O)Nc2cccn(C)c2=O)C1` (stereo unspecified) to `Cn1cccc(NC(=O)N2CCC(CSc3ccccc3)C2)c1=O` (stereo unspecified), the Percent Effect rises from 17.3% to 78.1%.

First: COc1c(C(=O)N2CCC(CSc3ccccc3)C2)c(C)nn1C (stereo unspecified)
Second: CCc1cnc(CN(C)C(C)C(=O)N2CCc3ccccc3C2)s1 (stereo unspecified)
The Percent Effect of the first is higher: 19.2% for the first, 9.09% for the second.

First: CN(C)C[C@H]1OC[C@@H]2CCN(C(=O)Cc3cccs3)C[C@@H]21
Second: CN(C)C[C@H]1OC[C@@H]2CCN(C(=O)c3cccn3C)C[C@@H]21
The Percent Effect of the first is lower: 7.89% for the first, 9.43% for the second.

Going from `CN(C)C(=O)N1C[C@@H](C(=O)NCc2ccco2)C[C@H]2OCC[C@H]21` to `Cc1ccc(C)c(CC(=O)Nc2cccc(C(=O)N(C)C)n2)c1`, the Percent Effect rises from 0% to 17.1%.

First: O=C(O)[C@]12CCCN(Cc3cccs3)C[C@H]1CN(c1ncccn1)C2
Second: c1ccc(COC[C@H]2CC[C@H]3[C@H](CCN3Cc3ccccn3)O2)nc1
The Percent Effect of the first is higher: 22.2% for the first, 10% for the second.

First: O=S(=O)(c1cccs1)N1CC[C@H]2[C@H]1CCN2CC1CC1
Second: Cc1csc(CN(C)C(C)C(=O)N2CCc3ccccc3C2)n1 (stereo unspecified)
The Percent Effect of the first is lower: 3.88% for the first, 55.8% for the second.

First: NC(=O)c1cc(-n2cc(-c3cccc(C(=O)O)c3)cn2)cs1
Second: NC(=O)c1cc(-c2cccc(C(=O)O)c2)cs1
The Percent Effect of the first is lower: 10.5% for the first, 15.8% for the second.

Compared with `CCC1=NN2C(=N)/C(=C\c3cccn3-c3ccc(Br)cc3)C(=O)N=C2S1`, `CC(C(=O)N1CCc2ccccc2C1)N(C)Cc1cscn1` (stereo unspecified) is lower in Percent Effect: 11% for the first, 3.9% for the second.
